Results taken from article PMC4552634, “A New Set of Chemical Starting Points with Plasmodium falciparum Transmission-Blocking Potential for Antimalarial Drug Discovery” (PLoS ONE, 2015).
The whole screen tested about 13,000 compounds, of which about 3,200 (25%) showed an effect of 50% or more. The list shows a part of the results.

The molecules below were run on P. falciparum stage V gametocytes. Details: 48 h, 5 µM; inhibitor.
Design: BacTiter-Glo ATP luminescence viability of purified stage V gametocytes in 384-well plates, per cent inhibition versus DMSO

Compound | % Inhibition [%]
O=S(=O)(NCCN1CCCC1)c1cccc(-c2cccc(CNCc3ccccc3)c2)c1 [TCMDC-132226] | 104
Cc1[nH]c(C)c(-c2ccc(-c3ccc(Cl)cc3)cc2)c(=O)c1Cl [TCMDC-137416] | 50.46
COc1ccc(-c2ccccc2CNC2Cc3ccccc3C2)cc1S(=O)(=O)NCCN1CCCC1 [TCMDC-132211] | 56.67
Cc1[nH]c(C)c(-c2ccc(-c3cc(C(F)(F)F)cc(C(F)(F)F)c3)nc2)c(=O)c1Br [TCMDC-136015] | 76.88
Cc1ccc(CN2CCN(Cc3cccc(NC(=O)c4ccc5ccccc5c4)c3)CC2)cc1C [TCMDC-141887] | -29.11
NC1CCN(CCc2ccc(NS(=O)(=O)c3ccc(-c4ccccc4)cc3)cc2)CC1 [TCMDC-134085] | 111.6
CC(=O)Nc1ccc(CN2CCCN(c3cc(NC(=O)c4cccc(C)c4)ccn3)CC2)cc1 [TCMDC-134980] | 8.133
NC(=O)c1cnc2ccc(-c3cncs3)cc2c1Nc1ccc(F)c(Cl)c1 [TCMDC-138566] | 50.74
CN(C)CCOc1cc(O)c2c(c1)OC(C)(C)C=C2c1cccs1 [TCMDC-131331] | -14.82
Cc1ccc(Nc2nc(N/N=C/c3cc4c(cc3Br)OCO4)nc(Nc3ccc([N+](=O)[O-])cc3)n2)cc1C [TCMDC-124185] | 19.94
CC[C@H]1CN2CC[C@H]1C[C@H]2[C@H](O)c1cc(N2CCC3CCCCC3C2)nc2ccc(OC)cc12 (stereo partly drawn) [TCMDC-141440] | 90.7
Cc1nc(-c2cccc(Nc3nccc(NCC(O)c4cccc(F)c4)n3)c2)cs1 (centres unmarked) [TCMDC-136571] | -23.01
COc1ccc(-n2ccnc2SCC(=O)Nc2cccc(C(F)(F)F)c2)c(OC)c1 [TCMDC-123545] | -5.921
OCCN1CCN(C2Cc3ccc(F)cc3Sc3ccc(Cl)cc32)CC1 (centres unmarked) [TCMDC-123467] | 11.59
O=C(CCOc1ccccc1)NCC1CCCO1 (centres unmarked) [TCMDC-123513] | 13.36
CCN(CCCN1CCCCC1)c1cc(C)nc(Nc2ccc(F)c(C(F)(F)F)c2)n1 [TCMDC-132433] | 31.89
Cc1cccc(C(=O)Nc2ccnc(N3CCC(N(C)Cc4cccc(O)c4)CC3)c2)c1 [TCMDC-134963] | 14.15
N=C(N)c1cc(Br)cc(NC(=O)Nc2cc(Br)cc(C(=N)N)c2)c1 [TCMDC-124180] | -21.96
COc1ccc(-n2c(=O)c3c(n4c(SC(C)C)nnc24)-c2ccccc2CC32CCCCC2)cc1 [TCMDC-125706] | 19.59
CC(C)(C)CCN1CCC(CNC(=O)c2cc(-c3cccc(Cl)c3)cs2)C1 (stereo not drawn) [TCMDC-134426] | 39.67
O=C(Nc1ccc(Cl)cc1)Nc1cccc(-c2cccc(-c3nc4ccc(F)cc4[nH]3)c2)c1 [TCMDC-133185] | -67.78
CCc1nc(N)nc(N)c1-c1ccc(F)c(F)c1 [TCMDC-137370] | 12.31
CS(=O)(=O)Cc1ccc(Nc2nccc(-c3c(-c4cccc(NC(=O)c5c(F)cccc5F)c4)nn4ccccc34)n2)cc1 [TCMDC-135669] | -24.51
N#Cc1ccc(CN2CCC(Oc3ccc(NC(=O)c4ccco4)cc3Cl)CC2)cc1 [TCMDC-133957] | 8.133

Compound | % Inhibition [%]
CC(C)CNCc1cccc(-c2ccc(CNC3CCN(Cc4ccccc4)CC3)cc2)c1 [TCMDC-140487] | 103
CCC(C)NC(=O)Nc1ccc(-c2cccc(-c3nc4c(C)cccc4[nH]3)c2)cc1 (centres unmarked) [TCMDC-133238] | -3.731
CC(=O)c1ccc(-c2ccc(C(=O)NCCCCN3CCC(c4ccc5c(c4O)CCCC5)CC3)cc2)cc1 [TCMDC-138653] | 60.63
O=C(Nc1cccc(CN2CCCN(Cc3ccc4c(c3)OCO4)CC2)c1)c1ccc(Cl)c(Cl)c1 [TCMDC-141820] | -97.11
NC(=NCCc1ccc(Cl)c(Cl)c1)c1ccc2ccccc2c1 [TCMDC-137525] | 0.5254
O=C(N[C@@H](Cc1ccccc1)C(=O)NCCN1CCCC1)c1ccc(O)c(-c2ccc(Cl)c(Cl)c2)c1 [TCMDC-140829] | 26.26
CCCC(CNCc1cccc(OC(F)(F)F)c1)CNc1cc(=O)c2ccccc2[nH]1 (centres unmarked) [TCMDC-139429] | 83.68
O=C(CN1CCN(C(=O)c2ccco2)CC1)Nc1ccccc1Br [TCMDC-124849] | 32.72
CC=CC(=O)N1CCN(c2nccc(-c3ccc(C(C)(C)C)cc3)n2)CC1 [TCMDC-124777] | 7.647
N#Cc1ccc2c(c1)CCN(CCC1CCC(NC(=O)/C=C/c3ccc4[nH]ccc4c3)CC1)CC2 (stereo not drawn) [TCMDC-139666] | 5.34
COc1ccc(S(=O)(=O)NC2CCN(c3ccc(C(F)(F)F)cc3NC(=O)OCC(C)C)CC2)cc1 [TCMDC-134275] | 14.87
COc1cc(F)c2ncc(Cl)c([C@H](O)CN3CCC(NCc4cc5c(cn4)OCCO5)CC3)c2c1 [TCMDC-135474] | 10.97
CN1CCC(N(Cc2ccc(-c3ccc(Cl)cc3)cc2)C(=O)Cn2c(CCc3cccc(F)c3F)cc(=O)c3ccccc32)CC1 [TCMDC-141357] | 111.3
O=C(O)C(F)(F)F.c1cc(CNCCc2ccncc2)cc(-c2ccc(-c3nc4ccccc4[nH]3)cc2)c1 [TCMDC-132856] | -34.48
CC1(C)CCC(=Cc2ccc(Cl)cc2)CC1(O)Cn1ccnc1 (centres unmarked) [TCMDC-125222] | 20.04
CCCN(C(=O)c1ccccc1C)c1nnc(-c2cccc(C)c2)s1 [TCMDC-124387] | 20.16
CCCC(CCC)n1ccc2c3c(N)nc(N)nc3ccc21 [TCMDC-137949] | 60.59
CS(=O)(=O)c1ccc(-c2cnc(N)c(-c3cccc(CO)c3)c2)cc1 [TCMDC-133352] | 33.58
CCOc1cc(Cl)c(C(C)NC(=O)c2cccc(OC)c2)cc1OCC (stereo not drawn) [TCMDC-125450] | 81.4
CCCCN(Cc1cccc(C(F)(F)F)c1Cl)c1ccc(C(O)(C(F)(F)F)C(F)(F)F)cc1 [TCMDC-135213] | -4.716
O=C1C2=C(Nc3ccccc3SC2c2ccccc2)c2ccccc21 (centres unmarked) [TCMDC-123496] | 22.47
COc1ccc(N2CCN(CCCCNC(=O)c3ccc(NC(=O)c4ccc(OC(F)(F)F)cc4)cc3)CC2)c(OC)c1 [TCMDC-138149] | -10.77
CC(C)c1ccc(NC(=O)c2ccc(C(=O)NCC3CCN(CC4CCCCC4)CC3)cc2)cc1 [TCMDC-136753] | 4
Cc1ccc(C(C(=O)Nc2ccc(N3CCNCC3)c(Cl)c2)c2ccccc2)cc1 (centres unmarked) [TCMDC-134292] | 32.74

Compound | % Inhibition [%]
O=c1cc(NCCCN(Cc2cc3c(Cl)cc(Cl)cc3[nH]2)Cc2cc3c(Cl)cc(Cl)cc3[nH]2)[nH]c2ccccc12 [TCMDC-139849] | 1.838
Oc1ccc(CCNc2nc(NCc3cccc(OCc4cccc(F)c4)c3)nc(N3CCNCC3)n2)cc1 [TCMDC-133812] | -36.91
Cc1ccc(O)c(-c2cc(C(=O)Nc3ccc(S(=O)(=O)N4CCCC(C)C4)cc3)[nH]n2)c1 (centres unmarked) [TCMDC-125202] | -32.7
Cc1ccc(NC(=O)Nc2ccc(S(=O)(=O)c3ccc(NC(=O)Nc4ccc(C)c(Cl)c4)cc3)cc2)cc1Cl [TCMDC-124273] | 85.03
CCNc1cc(C(=O)N[C@@H](Cc2ccccc2)[C@H](O)CN[C@H](C)C(C)(C)C)cc(N2CCCCS2(=O)=O)c1 [TCMDC-135194] | 4.242
Cn1ccnc1Sc1ncccc1[N+](=O)[O-] [TCMDC-123944] | 5.094
COc1ccc(-c2nc(NC(=O)CSc3ccc([N+](=O)[O-])cc3)sc2C)cc1 [TCMDC-124323] | 91.56
O=C(n1c(-c2cc3ccccc3n2C(=O)C(F)(F)F)cc2ccccc21)C(F)(F)F [TCMDC-131570] | 0.2533
COc1ccc(CNCc2ccc(-c3cccc(-c4nc5ccc(F)cc5[nH]4)c3)cc2)cc1 [TCMDC-132721] | -29.84
Cc1ccc(NC(=O)c2ccc(CN3CCCN(CCC(C)C)CC3)cc2)cc1C [TCMDC-136443] | -19.3
CNCCNCc1ccc(-c2ccc(-c3nc4c(C)cccc4[nH]3)s2)cc1 [TCMDC-132828] | 96.61
COc1ccc(CC2(CO)CCN(Cc3ccc(O)c(Cl)c3)CC2)cc1 [TCMDC-124684] | -47.93
CC(C)(C)c1ccc(C(=O)NC2CCC(CCN3CCc4ccc(S(C)(=O)=O)cc4CC3)CC2)cc1C(F)(F)F (centres unmarked) [TCMDC-141428] | -32.14
O=C(Nc1ccc(-c2cccc(-c3nc4ccccc4[nH]3)c2)cc1)Nc1ccc(F)c(F)c1F [TCMDC-133237] | 3.705
CCOC(=O)C1=C(C)NC2=C(C(=O)CC(C)(C)C2)C1c1ccc(Br)cc1 (centres unmarked) [TCMDC-124142] | 9.854
Fc1cccc(CNc2ncc(-c3ccsc3)c(-c3nccs3)n2)c1 [TCMDC-125374] | 21.86
N#Cc1cccc(-c2ccc(C(=O)Nc3ccc4c(c3)CCN(C3CCC3)CC4)cn2)c1 [TCMDC-135996] | -32.92
O=C(Cn1c(CCc2cccc(F)c2F)nc(=O)c2cccnc21)N(Cc1ccc(-c2ccc(C(F)(F)F)cc2)cc1)C1CCN(C2CCSCC2)CC1 [TCMDC-136559] | 46.52
OC1CCC(Nc2ccc3ncc(-c4ccc(Cl)cc4)n3n2)CC1 (stereo not drawn) [TCMDC-136693] | 13.04
COc1ccc(C(=O)N2CCN(c3ccc([N+](=O)[O-])c(NC4CC4)c3)CC2)cc1Br [TCMDC-123659] | 105.4
O=C(NC1CCC(CN2CCC(c3c[nH]c4ccccc34)CC2)CC1)c1cc(-c2ccccc2Cl)oc1C(F)(F)F (centres unmarked) [TCMDC-140358] | 4.446
CC(C)NCc1ccc(-c2cccc(-c3nc4ccccc4[nH]3)c2)cc1 [TCMDC-132550] | -10.92
COc1ccc(N2C(N)=NC(N)=NC2(C)C)cc1 [TCMDC-124269] | -3.695
